Test results published in PubChem BioAssay (NCATS).
Inconclusive results are not listed. Calls come from the whole dose curve; as a rule, active = well fitted inhibition curve with a large enough effect; inconclusive = small, poorly fitted or top-dose-only effect; inactive = no such curve, though single readings can be large or run the other way.

Test: Primary qHTS for small molecule stabilizers of the endoplasmic reticulum resident proteome: Secreted ER Calcium Modulated Protein (SERCaMP) assay (AID 1508630)
Conditions: SH-SY5Y GLuc-SERCaMP (Gaussia luciferase released on ER calcium loss) secretion, thapsigargin, luminescence; series mostly up to 38.4 µM; activity change, negative = inhibition: at the top concentration
Procedure, shortened: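 The SH-SY5Y reporter protocol was run at 3 concentrations up to 38.3 uM (primary) or 11 concentrations (follow-up): 16 h compound, 100 nM thapsigargin for 4 h, then extracellular luciferase luminescence.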
% is set by controls: 0 for no effect and ±100 for the full control effect.

Activity change, negative = inhibition, inactive:
O=C1Nc2ccccc2C(=O)N2CCC[C@@H]12 -0.369%, COc1cc2c(cc1OC)C1CCC3=C([C@H](C)OC3=O)N1CC2 (stereo partly drawn) -6.63%, CC1=CC(=O)OC1Cc1ccc2ccccc2n1 (stereo not drawn) 1.73%, COc1ccc2cnoc(=O)c2c1OC -17.3%, O=c1cc(-c2cc3ccccc3oc2=O)c2ccc(O)cc2o1 -21.8%, COC(=O)/C(=C1/OC(=O)C(c2ccccc2)=C1O)c1ccccc1 14.6%, C=C1C[C@]23C[C@@]1(O)CC[C@H]2[C@@]12C=C[C@H](O)C(C)(C(=O)O1)[C@H]2[C@@H]3CC(=O)O -7.21%, CC1=C(C(=O)O)N2C(=O)[C@@H](NC(=O)[C@H](N)C3=CCC=CC3)[C@@H]2SC1 1.97%, CC(=O)Nc1ccccc1C(=O)C(=O)O -9.75%, C[C@@H]1CCC2C(C)(C)C3CC21CC[C@@]3(C)O (stereo partly drawn) -18.2%, O=C(O)C[C@@H]1NC(=O)[C@H](Cc2ccccc2)NC1=O 5.11%, COC(=O)N1c2ccccc2C23[C@@H]4CN5CCC[C@]6(CCC12C(O)(C6)C4=O)[C@H]53 -8.91%, COC(=O)[C@H]1Cc2c([nH]c3ccccc23)CN1C(=O)COc1ccc2c(C)cc(=O)oc2c1 26.7%, CC1=CC(=O)CC(C)(C)C1(O)/C=C/C(C)=C/C(=O)O (stereo not drawn) 0.818%, Cc1cc(O)c2c(c1O)C(=O)C(O)=C(O)C2=O -18%, O=C1CCCC2[C@@H]3CCC[N@+]4([O-])CCC[C@H](CN12)C34 (stereo partly drawn) -12.8%, CCCCCCCCCCCCCCCC(=O)C1=C(O)C(CO)OC1=O (stereo not drawn) -2.77%, CC(C)C1=CC2=CC[C@H]3[C@](C)(C(=O)O)CCC[C@]3(C)C2CC1 (stereo partly drawn) -2.83%
